This assay concerns MDA-MB-468 breast. The assay can be described thus: NCI-60 one-dose screen, 48 h (100 = growth as untreated, 0 = no growth, -100 = all killed). To be noted: 10 µM unless noted.

Compounds without any hit were thinned out: in the full panel of roughly 83,000, 20% have a hit.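 Method: cells in 96-well plates; compound added at one concentration; 48 h incubation; percent growth measured; values under 10 scored active.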 Unmarked numbers belong to inactive results. Active and inactive are the calls of the source.

Regarding `CCc1c2c(nc3ccc(OCc4ccc(B5OC(C)(C)C(C)(C)O5)cc4)cc13)-c1cc3c(c(=O)n1C2)COC(=O)[C@]3(O)CC`, the growth was -42% (active).
Next, `COc1ccc(-c2nn(-c3ccc(NC(=O)Nc4cc(C(F)(F)F)cc(C(F)(F)F)c4)cc3)cc2-c2ccncc2)cc1Cl`: -11.6% (active); `CC(C)(C)n1cc(-c2ccnc(NCCCNS(=O)(=O)c3ccccc3)c2)c(-c2cccc(O)c2)n1`: 9.54% (active).
Next, `O=c1oc2ccc(-c3ccc(F)cc3F)cc2c(=O)n1-c1ccc(F)c(F)c1`: -10.8% (active); `O=C1Nc2cc(Cl)ccc2/C1=C\c1ccc(OCc2ccc(Br)cc2F)cc1`: -37.8% (active); `COc1cc2c(c(OC)c1OC)CCC(c1cccc(C(=O)Nc3cccc(Br)c3)c1)O2` (stereo not drawn): 58.6%.
Regarding `CN(C)CCC1(c2ccccc2)CCN(C)C1=O` (stereo not drawn), the growth was 94.7%.
As to `COC(=O)c1cc2c(n1Cc1ccccc1)-c1oncc1CCC2`, the growth was 63.5%.
Next, `CC(=O)c1ccc(-n2cc(CN3CCN(c4cc5c(cc4F)c(=O)c(C(=O)O)cn5C4CC4)CC3)nn2)cc1`: 72.5%; `C=CC[N+](C)(C)C`: 97.4%.
As for `CCCCCc1c(C)[nH]c(/C=C2\N=C(c3ccc[nH]3)C=C2Oc2ccc(Cl)cc2)c1C`, the growth was -16.4% [100 µM] (active).
The value for `CN(C)CCCNc1nn2c(=O)c3ccccc3nc2c2ccccc12` was 53.4%; that for `NS(=O)(=O)c1ccc(Nc2nc(Nc3ccccc3)nc(-n3nc(-c4ccccc4)cc3-c3ccccc3)n2)cc1` was 11.7%.

Values taken from PubChem BioAssay (NCI).
